Reference: PubChem BioAssay AID504834 (National Center for Advancing Translational Sciences (NCATS), 2011)
The whole screen tested about 320,000 compounds, of which about 22,000 (6.9%) were called active. Not shown: some 27% with an inconclusive outcome. The sample as a whole holds a higher share of actives than the screen did. A number with no mark means an inactive call. Calls follow the shape of the dose curve; as a rule, active = well fitted inhibition curve with a large enough effect; inconclusive = small, poorly fitted or top-dose-only effect, or another doubt; inactive = no such curve, though single readings can be large or run the other way.

Assay: Primary qHTS for delayed death inhibitors of the malarial parasite plastid, 96 hour incubation
Conditions: P. falciparum luciferase reporter growth; series mostly up to 28.7 µM; activity change, negative = inhibition: at the top concentration
Outline: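 Two-generation exposure (96 h) targets delayed-death phenotype. Reporter parasites carrying integrated firefly luciferase, in red cells at 2% hematocrit and 0.05% parasitemia final, kept at 37 C, 5% CO2; luminescence loss indicates inhibition.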
% is scaled to controls: 0 for no effect and ±100 for the full control effect; potency is read from the fitted curve at half-maximal effect.

Compound | Potency | activity change, negative = inhibition
O=C(c1cccc(N2CCCC2=O)c1)N1CCOCC1 | 6.57 µM (active) | 
O=c1cc(Cl)c2ccccc2n1-c1ccccc1 |  | 0.294%
O=C(N/N=C/c1ccc([N+](=O)[O-])o1)c1cc([N+](=O)[O-])cc([N+](=O)[O-])c1O |  | -102%
O=S(=O)(c1cccs1)N1CCN(CCOc2ccccc2)CC1 |  | 9.87%
COc1ccc(C(=O)Nc2ccccc2C(=O)NCc2ccco2)cc1 |  | 5.08%
CC1CN(C(=S)Nc2ccccc2F)CC(C)O1 (stereo not given) |  | -42%
COc1ccc(N2CCN(S(=O)(=O)c3cc(Br)cnc3N)CC2)cc1 |  | 1.5%
CC1CC(=O)N(CC(=O)Nc2cccc(Cl)c2)c2ccccc2S1(=O)=O (stereo not given) |  | -29.7%
CC(=C/c1ccccc1)/C=N/NC(=O)c1cc(C)oc1C | 9.28 µM (active) | 
OC(CNCc1ccc(Cl)c(Cl)c1)c1ccccc1 (stereo not given) |  | 1.84%
O=C(COC(=O)CCc1ccc(S(=O)(=O)N2CCOCC2)cc1)Nc1cccc(Cl)c1 |  | 1.04%
Cc1ccc(-n2c(-c3ccc(Cl)cc3)n[nH]c2=S)cc1 |  | -1.55%
C=C(C)c1cccc(C(C)(C)NC(=O)NC2CCCC2)c1 |  | -11.6%
Fc1cccc(Cl)c1COc1ccc(-c2nnco2)cc1 |  | -3.53%
COc1ccc(C(=O)NCC(=O)N/N=C/c2ccc([N+](=O)[O-])o2)cc1OC | 1.85 µM (active) | 
Cc1ccc(Sc2cc(C(=O)c3ccccc3C(=O)O)ccc2[N+](=O)[O-])cc1 |  | -11.7%
O=C(O)CSc1c2c(nc3cc(C(=O)Nc4cccc(C(F)(F)F)c4)ccc13)CCCC2 |  | -27%
O=C(c1cccc(S(=O)(=O)N2CCOCC2)c1)N1CCOCC1 |  | -26.3%
CCOc1ccccc1CN1CCN(C2CCC2)CC1CCO (stereo not given) |  | -8.22%
Cc1ccc2nc(-c3ccccc3)cc(C(=O)O)c2c1 |  | 13.1%
Cc1onc(NC(=O)c2ccc([N+](=O)[O-])o2)c1Br | 5.86 µM (active) | 
CC1CCC(NC(=O)CNC(=O)c2ccc3ccccc3c2)CC1 (stereo not given) |  | 41.9%
C/C(=N/Nc1ccc(Cl)cc1)c1cnnc(-c2ccccc2)n1 | 0.522 µM (active) | 
Cc1onc(-c2ccccc2)c1C(=O)N=C(N)c1ccc(Cl)cc1 |  | -3.39%
O=C(Nc1nnc(C2=COCCO2)o1)c1ccc([N+](=O)[O-])s1 | 11.7 µM (active) | 

Compound | Potency | activity change, negative = inhibition
COc1ccc(CC(=O)Nc2c3c(nn2-c2cccc(Cl)c2)CS(=O)C3)cc1 (stereo not given) | 1.47 µM (active) | 
O=C(NC1CC1)C(Cc1ccccc1)NS(=O)(=O)c1ccccc1F (stereo not given) |  | 11.3%
O=C(c1ccc(F)c(S(=O)(=O)N2CCOCC2)c1)N(CCc1ccccc1)Cc1ccccc1 | 2.62 µM (active) | 
O=C(Nc1ccc(F)cc1)C1CCN(C(=O)c2ccc([N+](=O)[O-])cc2)CC1 |  | 31.7% [at 5.75 µM]
COc1cc(OC)cc(C(=O)NCCCn2ccnc2)c1 |  | 30.8%
Cc1cccc(NC(=S)N2CCC(O)CC2)c1C |  | -2.87%
CCOc1ccc(-n2c(SCC(=O)NC3CCS(=O)(=O)C3)nnc2-c2cccnc2)cc1 (stereo not given) |  | 10.7%
CC(=O)N(Cc1cc(=O)[nH]c2ccccc12)c1ccc(C)cc1C |  | -0.0262%
Cc1ccc(S(=O)(=O)N2CCN(C)CC2)cc1C(=O)NC1CCCCC1 |  | -14.8%
CC(C)(C)c1cc(C(=O)N/N=C/c2ccc([N+](=O)[O-])s2)n[nH]1 | 1.65 µM (active) | 
CC(C)C(=O)NCC(c1cccs1)S(=O)(=O)c1ccc(F)cc1 (stereo not given) |  | 19.9%
CCCC(=O)Nc1nnc(-c2ccccc2)o1 |  | 3.75%
COCCNC(=O)c1ccc2c(c1)ncn2-c1ccc(C)c(Cl)c1 |  | 11.4%
CSCCC(NC(=O)c1ccccc1)C(=O)N1CCCCCCC1 (stereo not given) |  | -26.5%
CCOc1ccc(NC(=O)N(CC(C)C)CC(C)C)cc1 |  | 3.96%
COc1ccc(-n2ncc3c(SCC(=O)NNC(C)=O)ncnc32)cc1 |  | 39.1%
Cc1ccccc1CNC(=O)CCC(=O)N1Cc2ccccc2Oc2ncccc21 | 11.7 µM (active) | 
Cc1ccc(NS(=O)(=O)c2ccc3c(c2)CC(=O)N3)cc1Cl |  | 14%
CCn1nc(C)cc1C(=O)N1CCCC(C(=O)c2cccc(OC)c2)C1 (stereo not given) |  | 20.3%
CC(C)[C@@H]1COC(c2cccc(C3=N[C@H](C(C)C)CO3)c2)=N1 |  | 9.17%
COC(=O)c1ccc(S(=O)(=O)NCc2ccccc2)n1C |  | 70.9%
Cc1ccc(Oc2nc(-c3ccccn3)nc3ccccc23)cc1 | 5.86 µM (active) | 
CCOc1cc(C(=S)N2CCOCC2)ccc1OS(=O)(=O)c1ccc(Br)cc1 |  | 13.8%
O=c1ccc2cc(S(=O)(=O)Nc3ccccc3F)ccc2o1 |  | -5.54%
Cc1cccc(NS(=O)(=O)c2cc(Cl)ccc2Cl)n1 | 2.94 µM (active) | 
